Screening data: PubChem, several laboratories
D1 allo mod: D1 CRE-luciferase signal change, two-sided – cell-based, HEK293 D1, dopamine EC30, D1 allosteric modulator project, primary screen | actives 5.9% (n = 58,000) | dopamine EC30 potentiation; actives deviate in either direction | B-score at 10 µM | AID 641, 2007 | D(1A) dopamine receptor (Homo sapiens), P21728;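 active = luminescence count or its row- and column-corrected plate score outside the 99.7% band of the plate's sample wells, on either side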
ROCK2 blocker: inhibitors of human ROCK2 kinase, primary screen, biochemical, high-throughput, luminescence | Rho-associated protein kinase 2 (Homo sapiens), O75116 | purified ROCK2, Kinase-Glo ATP depletion luminescence | inhibition, % at 6 µM | actives 0.35% (n = 60,000) | AID 604, 2007;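 active = inhibition above the screen-wide mean inhibition plus 3 SD, cut at about 18% in these data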;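 also: plate controls were DMSO wells for no effect and Y-27632 control wells after no-enzyme background subtraction for full effect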
DAT uptake mod: changed hDAT dopamine uptake under cocaine IC80, either direction, primary screen, cocaine antagonist project, cell-based, LLC-PK1 hDAT, [14C]-dopamine uptake, MLSMR; Sodium-dependent dopamine transporter (Homo sapiens), Q01959; LLC-PK1 hDAT cells, [14C]-dopamine uptake with cocaine IC80; actives deviate in either direction; B-score at 10 µM; actives 1.3% (n = 110,000); AID 449768, 2010;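 active = Z score or B-score, a plate-position-corrected score, falls beyond the plate's 99.7% confidence bounds, in either direction; inactive = both scores lie inside the 99.7% bounds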;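 also: scored against the spread of the other compound wells on the same plate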
JNK3 inh: JNK3 kinase activity inhibitors, primary screen, biochemical, human, purified enzyme; Mitogen-activated protein kinase 10 (Homo sapiens), P53779; HTS; inhibition, % at 8 µM; actives 0.61% (n = 60,000); in the data active = inhibition above about 17%;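 also: 0% = DMSO and 100% = reference inhibitor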
Target sequence (P53779 whole entry, looked up): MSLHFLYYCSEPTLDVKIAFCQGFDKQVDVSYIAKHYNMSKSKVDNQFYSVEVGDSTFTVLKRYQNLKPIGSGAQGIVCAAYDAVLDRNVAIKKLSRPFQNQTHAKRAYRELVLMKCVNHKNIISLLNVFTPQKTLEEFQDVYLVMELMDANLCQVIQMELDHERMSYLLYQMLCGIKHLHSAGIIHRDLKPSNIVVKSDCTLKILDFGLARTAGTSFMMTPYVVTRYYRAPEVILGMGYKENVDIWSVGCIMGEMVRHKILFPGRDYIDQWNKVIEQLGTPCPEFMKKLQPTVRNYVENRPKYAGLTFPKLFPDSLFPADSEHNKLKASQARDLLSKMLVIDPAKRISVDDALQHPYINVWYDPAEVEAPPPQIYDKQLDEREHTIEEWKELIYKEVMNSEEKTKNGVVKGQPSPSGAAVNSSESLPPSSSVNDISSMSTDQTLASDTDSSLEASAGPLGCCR
PKA inh: inhibitors of human PKA kinase activity, primary screen, biochemical, ATP-depletion luminescence, Kemptide substrate. PKA Kemptide phosphorylation, Kinase-Glo ATP luminescence. cAMP-dependent protein kinase catalytic subunit alpha (Homo sapiens), P17612. inhibition, % at 6 µM. actives 0.1% (n = 65,000). AID 524, 2006;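 active = inhibition above the screen-wide mean inhibition plus 3 SD, cut at about 21% in these data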
D1 mod confirm: D1 receptor positive allosteric modulators, retest, confirmation, cell-based, HEK293 D1, CRE-luciferase, duplicate. actives 88% (n = 2,200). dopamine EC30 potentiation; active compounds read high. shares compounds with D1 allo mod. AID 642, 2007. luminescence at 10 µM;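 active = luminescence in either of two replicates above the same-plate mean plus 3 SD of the low-dose dopamine control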
D1 no dopamine: D1 receptor agonism without dopamine, confirmation, mechanism study for D1 allosteric modulator project, cell-based, HEK293 D1, CRE-luciferase, secondary assay 1; shares compounds with D1 allo mod; luminescence, no dopamine; active compounds read high; luminescence at 10 µM; actives 0.8% (n = 1,900); in the data active = luminescence above about 3900
Isoprot counter: counter-screen for D1 modulators: isoproterenol response in HEK293 cells; shares compounds with D1 allo mod; HEK293 D1 CRE-luciferase, isoproterenol EC30 counter-screen; calls only at 10 µM; actives 63% (n = 2,200); AID 647;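 active = luminescence in either replicate above plate mean of wells with a partly effective reference agonist dose plus 3 SD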;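 also: isoproterenol raises cAMP through native beta-adrenoceptor Gs so signal bypasses D1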
Active calls of the source: *. This is one part of a sample in which hits are shown more often than they occur.

How did C=CCSc1nnc2c(n1)OC(c1c(C)[nH]n(-c3ccccc3)c1=O)Nc1ccccc1-2 (configuration not stated) do in these assays?
DAT uptake mod: 1.7

Results for CC1CN(c2ncnc3c2oc2ccccc23)CC(C)O1 (configuration not stated) ?
D1 allo mod: 5.6*; ROCK2 blocker: -1; DAT uptake mod: -0.18; JNK3 inh: -5; PKA inh: 5; D1 mod confirm: 12424*; D1 no dopamine: 1820; Isoprot counter: active

How did CCOC(=O)c1cnn2c(C(F)F)cc(C3CC3)nc12 do in these assays?
D1 allo mod: 3.7*; ROCK2 blocker: 8; DAT uptake mod: -0.73; JNK3 inh: -1; PKA inh: 5; D1 mod confirm: 14020*; D1 no dopamine: 1636; Isoprot counter: active

What do the screens show for `Cc1ccc(Nc2nc3c(c(=O)[nH]2)CCCC3)cc1`?
DAT uptake mod: 1.5

What do the screens show for `COc1ccc(C(=O)CN2C(=O)NC(C)(c3ccccc3)C2=O)cc1OC` (configuration not stated)?
DAT uptake mod: 0.19

What do the screens show for `CCOC(=O)c1oc2ccccc2c1NC(=O)COC`?
D1 allo mod: 21*; ROCK2 blocker: -2; DAT uptake mod: 0.064; JNK3 inh: -4; PKA inh: -5; D1 mod confirm: 20772*; D1 no dopamine: 1584; Isoprot counter: active

What do the screens show for `CCN1CCN(CC(=O)NC2CCCCC2)C(=O)C1=O`?
D1 allo mod: 0.15; ROCK2 blocker: 3; DAT uptake mod: -0.49; JNK3 inh: -1; PKA inh: 5

Results for COc1ccc(CN2C(=O)c3cccnc3C2Nc2ccc(OC)c(Cl)c2)cc1 (configuration not stated) ?
D1 allo mod: 7.6*; ROCK2 blocker: 5; DAT uptake mod: 2.2; JNK3 inh: -1; PKA inh: 6; D1 mod confirm: 13912*; Isoprot counter: active

Results for COC(=O)c1sccc1NC(=O)c1cccnc1 ?
D1 allo mod: 2.5; ROCK2 blocker: 8; DAT uptake mod: 0.29; JNK3 inh: 16; PKA inh: 6

What do the screens show for `O=C(CSc1nccn1-c1ccc(Cl)cc1)NCc1ccc2c(c1)OCO2`?
D1 allo mod: -0.98; ROCK2 blocker: 3; DAT uptake mod: 1.9; JNK3 inh: 7; PKA inh: 8

What do the screens show for `CC(C)(C)[C@H]1C=C(C(N)=O)O[C@@H](OCc2ccc(CO)cc2)C1`?
DAT uptake mod: -0.017

Results for O=C(CSc1nnc2ccccn12)Nc1ccccc1C(=O)NC1CC1 ?
ROCK2 blocker: 1; DAT uptake mod: 0.32; JNK3 inh: -2; PKA inh: 3

How did O=C(N[C@@H](Cc1ccccc1)C(=O)O)c1c(F)c(F)c(F)c(F)c1F do in these assays?
DAT uptake mod: 0.6

Results for CN(C)S(=O)(=O)c1cccc(C(=O)Nc2cc(Cl)ccc2O)c1 ?
D1 allo mod: 0.11; ROCK2 blocker: -1; DAT uptake mod: 0.33; JNK3 inh: 0; PKA inh: 4

Results for CCn1c(SCC(=O)OCc2ccccc2)nc2c1c(=O)n(C)c(=O)n2C ?
D1 allo mod: 3.9*; ROCK2 blocker: -3; DAT uptake mod: 0.42; JNK3 inh: 3; PKA inh: 14; D1 mod confirm: 5976; D1 no dopamine: 1308; Isoprot counter: inactive

How did Nc1ccc(SC(F)(F)F)cc1C(=O)c1ccccc1 do in these assays?
D1 allo mod: 14*; ROCK2 blocker: 2; JNK3 inh: 0; PKA inh: 6; D1 mod confirm: 13336*; D1 no dopamine: 1612; Isoprot counter: active

How did COC(=O)c1oc2ccc(Br)cc2c1NC(=O)CCCN1C(=O)c2ccccc2C1=O do in these assays?
D1 allo mod: 0.47; ROCK2 blocker: 3; DAT uptake mod: -0.24; JNK3 inh: 4; PKA inh: 2

Results for CSc1nc(NC(C)(C)C)nc(N2CCOCC2)n1 ?
D1 allo mod: 15*; DAT uptake mod: -1.8; PKA inh: -3; D1 mod confirm: 15276*; D1 no dopamine: 1464; Isoprot counter: active

What do the screens show for `O=C(Cn1c(NCCO)nc2ccccc21)c1ccc(Cl)cc1`?
D1 allo mod: 2.2; ROCK2 blocker: 5; DAT uptake mod: -0.02; JNK3 inh: 1; PKA inh: 6

How did COc1nc(Nc2ccc(O)cc2)nc(OC(C(F)(F)F)C(F)(F)F)n1 do in these assays?
D1 allo mod: 6.2*; ROCK2 blocker: 4; DAT uptake mod: -0.74; JNK3 inh: -5; PKA inh: 8; D1 mod confirm: 13552*; Isoprot counter: active

Results for N#CCn1c(C2CCCCC2)nc2ccccc2c1=O ?
D1 allo mod: 8.4*; DAT uptake mod: 0.13; PKA inh: 11; D1 mod confirm: 16652*; D1 no dopamine: 1540; Isoprot counter: active

What do the screens show for `N#Cc1nc(-c2cccs2)oc1NCc1ccc(Cl)cc1`?
D1 allo mod: 8.3*; ROCK2 blocker: 0; DAT uptake mod: 0.032; JNK3 inh: 0; PKA inh: 2; D1 mod confirm: 9676*; D1 no dopamine: 1684; Isoprot counter: active

What do the screens show for `Cc1ccc(C(=O)Nc2cccc(C(F)(F)F)c2)cc1Nc1ncnc2nc[nH]c12`?
DAT uptake mod: 0.95
